Source: PubChem (National Center for Advancing Translational Sciences (NCATS))
CBFb-RUNX1 inh: qHTS Assay for Compounds Blocking the Interaction Between CBF-beta and RUNX1 for the Treatment of Acute Myeloid Leukemia | Runt-related transcription factor 1 (Homo sapiens) + Core-binding factor subunit beta … | AlphaScreen CBFb-His/RUNX1-biotin binding, biochemical | Potency, µM (highest dose often 59.8 µM), without a hit: top-dose activity, negative = inhibition, usual class: inhibitors | 230,000 tested, under 10 active | AID 1477, 2009; also: % of control where 0% means no effect
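His-tagged CBF-beta and biotinylated RUNX1 (30 nM each) were premixed 20 min at room temperature, exposed to compound for 15 min, then given nickel-chelate and streptavidin AlphaScreen beads (50 ng each). After 90 min, AlphaScreen signal was read.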
HTT ATP protect: qHTS Multiplex Assay to Identify Dual Action Probes in a Cell Model of Huntington: Cytoprotection (ATP) | PC12 HTT-Q103 induced, cytoprotection, ATP luminescence, 40 h | hit rate 0.14% among 230,000 | Potency, µM (series often up to 56.4 µM), inactives show cytoprotection (ATP increase), most hits filed as activators; also: potency is read from the fitted curve at half-maximal effect; % of control where 0% means no effect; nearly all actives have a fitted effect of over 45% in size
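Rat PC12, Q103 Htt exon1-GFP fusion, ecdysone promoter; tebufenozide inducer 100 nM final; compound titration; qHTS, 1500 cells/well; ATPlite luminescent read.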
ALDH1A1 inh: qHTS Assay for Inhibitors of Aldehyde Dehydrogenase 1 (ALDH1A1); hit rate 7.3% among 220,000; Potency, µM (doses to about 75.3 µM), for the others: at the top dose activity, negative = inhibition, most hits filed as inhibitors; Aldehyde dehydrogenase 1A1 (Homo sapiens), P00352; AID 1030, 2008; Purified ALDH1A1, NADH fluorescence, propionaldehyde substrate; active = well fitted inhibition curve with a large enough effect, not every such curve was filed as active; inconclusive = small, poorly fitted or top-dose-only effect, or another doubt; inactive = no such curve, though single readings can be large or run the other way;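 also: potency is read from the fitted curve at half-maximal effect; plate controls were no enzyme wells and a reference inhibitor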
Target sequence (P00352 whole entry, looked up): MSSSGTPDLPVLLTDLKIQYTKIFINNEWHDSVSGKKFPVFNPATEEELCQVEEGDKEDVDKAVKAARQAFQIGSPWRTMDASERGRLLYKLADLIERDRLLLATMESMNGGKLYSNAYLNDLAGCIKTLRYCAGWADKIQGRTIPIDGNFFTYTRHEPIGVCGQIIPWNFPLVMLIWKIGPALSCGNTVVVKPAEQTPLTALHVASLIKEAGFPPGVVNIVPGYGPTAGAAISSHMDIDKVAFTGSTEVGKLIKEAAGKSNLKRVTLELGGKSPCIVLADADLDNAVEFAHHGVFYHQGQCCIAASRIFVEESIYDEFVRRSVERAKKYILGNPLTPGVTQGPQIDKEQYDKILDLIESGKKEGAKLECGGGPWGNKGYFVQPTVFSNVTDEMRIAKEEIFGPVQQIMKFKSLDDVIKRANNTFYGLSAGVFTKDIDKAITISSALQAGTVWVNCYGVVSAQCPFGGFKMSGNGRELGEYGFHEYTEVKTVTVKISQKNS
PNC inhibitor: High Content Assay for Compounds that inhibit the Assembly of the Perinucleolar Compartment; hit rate 3.1% among 140,000; PC3M PTB-GFP, PNC prevalence imaging, 16 h; active compounds read low; activity change (PNC), negative = inhibition, % at 10 µM;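 active = readout at or below -70, meaning at least 70% loss of cells showing the perinucleolar compartment, a nuclear body marking cancer cells; inconclusive = readout between -30 and a set limit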;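 also: plate controls were DMSO wells for no effect and camptothecin positive control wells for full effect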
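PC3M cells stably expressing PTB-GFP, 750–1000 cells/well, treated 16 h at 37 °C with compound (23 nl of library stock), in duplicate. After paraformaldehyde fixation and Hoechst stain, imaged at 20x; PNC prevalence scored by image analysis.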
HPGD block: qHTS Assay for Inhibitors of HPGD (15-Hydroxyprostaglandin Dehydrogenase) | 15-hydroxyprostaglandin dehydrogenase [NAD(+)] (Homo sapiens), P15428 | purified HPGD, NADH fluorescence kinetic, PGE2 substrate | Potency, µM, without a hit: at the highest dose activity change, negative = inhibition, usual class: inhibitors | hit rate 4.3% among 150,000; active = well fitted inhibition curve with a large enough effect, not every such curve was filed as active; inconclusive = small, poorly fitted or top-dose-only effect, or another doubt; inactive = no such curve, though single readings can be large or run the other way; also: potency is read from the fitted curve at half-maximal effect; % is scaled to controls: 0 for no effect and ±100 for the full control effect
Target sequence (P15428 whole entry, looked up): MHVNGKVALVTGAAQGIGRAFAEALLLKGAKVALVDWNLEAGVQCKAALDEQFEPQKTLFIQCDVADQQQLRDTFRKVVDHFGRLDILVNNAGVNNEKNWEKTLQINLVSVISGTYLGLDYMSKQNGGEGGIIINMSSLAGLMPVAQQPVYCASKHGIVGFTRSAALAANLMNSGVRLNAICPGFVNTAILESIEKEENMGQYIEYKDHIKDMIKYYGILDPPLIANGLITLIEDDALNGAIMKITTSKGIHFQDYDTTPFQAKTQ
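20 nM HPGD preincubated 15 min at room temperature with compound in 50 mM Tris-HCl pH 8, 0.01% Tween 20. Started with 1 mM NAD+ and 30 uM prostaglandin E2; NADH fluorescence (360/450 nm) read 5 times over 30-s intervals, last minus first.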
HTT aggregate: qHTS Multiplex Assay to Identify Dual Action Probes in a Cell Model of Huntington: Aggregate Formation (GFP). Potency, µM (highest dose often 46.1 µM), for inactives: top-dose activity change, negative = inhibition, usual class: inhibitors. hit rate 1.1% among 220,000. PC12 HttQ103-GFP aggregates, Acumen cytometry, 40 h; also: potency is read from the fitted curve at half-maximal effect; % is scaled to controls: 0 for no effect and ±100 for the full control effect; nearly all actives have a fitted effect of over 60% in size
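Multiplexed with ATP-based cell death, this channel scores GFP aggregates in PC12 cells expressing inducible HTTex1-Q103-GFP. Induction used 100 nM tebufenozide; compounds were tested in concentration series.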
* marks the source's active call; other numbers are inactive results; ? = inconclusive; / = no result shown; [ ] = another dose, or the depositor's remark. A selection: hits, their analogues and other compounds. The true share with any hit is near 11%. Unless noted, calls follow the shape of the dose curve; as a rule, active = well fitted curve in the direction sought with a large enough effect; inconclusive = small, poorly fitted or top-dose-only effect, or another doubt; inactive = no such curve, though single readings can be large; an effect the other way counts as inactive or inconclusive.

SMILES	CBFb-RUNX1 inh	HTT ATP protect	ALDH1A1 inh	PNC inhibitor	HPGD block	HTT aggregate
Cc1cc(=O)[nH]c(SCC(=O)Nc2ccc(S(N)(=O)=O)cc2)n1	-16.1%	-38.1%	?	/	/	-9.5%
CCc1ccccc1NC(=S)N(Cc1ccco1)C(C)c1cccs1 (configuration not stated)	0.2%	-29.8%	-9.4%	/	/	3.98µM*
Cc1ccc(N=C2SC(C(=O)O)CC(=O)N2C)cc1C (configuration not stated)	-3.4%	0.5%[10 µM]	2.7%	/	/	8.3%[9.22 µM]
Cc1oc(-c2cccc(Cl)c2)nc1CN1CCC(C(=O)NCCCN2CCCC2=O)CC1	-1.2%	4.3%	16.1%	2.9	-7.7%	20.8%
Cc1cc(C)cc(Nc2nc3c(S(=O)(=O)c4ccccc4)nnn3c3ccccc23)c1	6.6%	/	9.4%	-19.4	?	2.4%
CC(=O)N1CCN(c2nc(-c3ccco3)c3c(c2C#N)CC(C)(C)SC3)CC1	0.6%	-52.4%	?	-2.0	?	12.6µM*
O=C(NCc1ccccn1)c1cccc(NS(=O)(=O)c2cccc(F)c2)c1	-3.1%	2.2%[10 µM]	14.1µM*	?	-15.7%	0.4%
Cc1cc(OI)c(C(C)C)cc1-c1cc(C(C)C)c(OI)cc1C	?	-13.3%	7.0%	/	-15.3%	21.7%
O=C(O)C1CC[C@@](C(=O)O)(c2ccccc2)c2ccccc21 (some centres not stated)	-3.7%	/	16.2%	/	-3.3%	/
CCCCOCCOCCOCc1cc2c(cc1CCC)OCO2	8.1%[21.7 µM]	11.3%	10µM*	/	-11.3%	23.1%
CCOC(=O)c1c(NC(=O)Cn2nnc3ccccc32)sc2c1CCC(C)C2 (configuration not stated)	6.1%	-19.3%	-1.6%	?	-25.5%	-23.5%
Cc1nc(CC(=O)c2ccc(O)cc2O)cs1	-1.5%	-12.7%	-2.3%	?	-18.0%	2.4%
COc1ccccc1-c1c(C)oc2cc(OCC(=O)OCc3ccccc3)ccc2c1=O	-2.7%	7.9%[10 µM]	-8.1%	-7.9	-8.5%	-0.1%
Cc1ccc(S(=O)(=O)Oc2ccc(C3C4=C(CCCC4=O)N(CCC(=O)O)C4=C3C(=O)CCC4)cc2Cl)cc1	11.8%	/	?	?	?	23.9%
CCCNC(=O)C(=O)NCCC1=CCCCC1	3.0%	-8.2%	6.1%	11.7	-1.5%	13.6%
Cc1cc(C)n(S(=O)(=O)c2ccc3ccccc3c2)n1	4.0%	-4.2%	?	-7.9	-28.7%	-11.1%
CC1CCc2c(C(=O)Nc3nccs3)csc2C1 (configuration not stated)	-5.8%	-4.5%	1.7%	9.6	7.08µM*	-28.1%
CCCCNC(=O)c1ccc2nc(-c3ccco3)c(-c3ccco3)nc2c1	?	-7.9%[10 µM]	5.01µM*	?	25.1µM*	-10.7%
CC(C)CCN(C(=S)NC(=O)C1CCCCC1)c1c(N)n(Cc2ccccc2)c(=O)[nH]c1=O	6.1%	-18.5%	25.1µM*	/	/	14.2%
CCCC/C(O)=C1\C(=O)CCCC1=NCCc1c(C)[nH]c2ccccc12	0.1%	-34.6%[10 µM]	/	/	/	-29.9%[9.22 µM]
CN(C)S(=O)(=O)c1cccc(C(=O)Nc2ccccc2[N+](=O)[O-])c1	-0.6%	12.5%[10 µM]	?	-7.4	39.8µM*	-14.1%
COC(=O)C1CCN(C(=O)COC(=O)c2ccc(OC)c(S(=O)(=O)N3CCCc4ccccc43)c2)CC1	-1.4%	-24.1%	4.47µM*	/	/	-3.2%
CCCC/C=C/[C@H](C)[C@@](C)(COC(=O)c1ccc(Br)cc1)Cc1ccccc1	-6.9%	/	/	/	/	/
Cc1cc(Br)c(OCC(=O)NN)c2c1CCC2	2.6%	-3.6%[10 µM]	2µM*	/	/	-5.7%[9.22 µM]
O=c1oc2ccccc2c(O)c1/C=N/c1nc(-c2ccc(O)c(O)c2)cs1	/	-16.1%[10 µM]	3.55µM*	/	-24.2%	/
SMILES	CBFb-RUNX1 inh	HTT ATP protect	ALDH1A1 inh	PNC inhibitor	HPGD block	HTT aggregate
COc1ccccc1N(C)S(=O)(=O)c1ccc(C(=O)OCC(=O)N(C)c2ccccc2)cc1	11.2%	19.2%	31.6µM*	/	/	-0.3%
O=C(N/N=C/c1cc([N+](=O)[O-])ccc1O)C12CC3CC(CC(C3)C1)C2	9.0%	-76.4%	0.891µM*	/	/	?
CCOC(=O)c1ccc(N2CCOCC2)c(NC(=O)c2c(-c3ccccc3)noc2C)c1	11.2%	3.8%[10 µM]	?	/	/	6.0%[9.22 µM]
C=C(C)CNC(=S)Nc1nc2c(cc1C(=O)OCC)CCCC2	-0.7%	9.5%[10 µM]	1µM*	-15.2	-13.0%	19.7%
CC(=O)N1CCC[C@@]2(CCN(Cc3cc(C(F)(F)F)cc(C(F)(F)F)c3)C2)C1	/	1.1%	0.9%	/	-3.7%	/
CCOc1ccc(/C=N/Nc2cc(=O)n(C)c(=O)n2C)cc1	-5.6%	/	?	?	?	6.0%
COC(=O)NC1C=CCCC1C(C)=O (configuration not stated)	-0.3%	-4.6%	-2.8%	/	-3.6%	/
COc1ccc(N2C(=O)CC(N3CCN(Cc4ccc5c(c4)OCO5)CC3)C2=O)cc1 (configuration not stated)	3.3%	-7.2%	28.2µM*	/	/	10.8%
CCOC(=O)NCc1ccc(Cl)c(Cl)c1	4.5%	-21.7%	5.9%	?	1.5%	-26.5%
COC(=O)c1ccc(C(/C=C/[C@@H](C)C(=O)NCc2ccc(OC)c(O)c2)NC(=O)OCc2ccccc2)cc1 (some centres not stated)	-1.3%	-3.3%	?	/	-14.7%	/
CN1CCc2nc(N)nc(-c3nc(N)nc4c3CN(C)CC4)c2C1	/	5.3%[10 µM]	2.7%[13.5 µM]	/	-1.3%	/
CC(C)CN(C(=O)COC(=O)c1ccc2c(c1)NC(=O)CS2)C1CCS(=O)(=O)C1 (configuration not stated)	3.4%	-2.0%	39.8µM*	?	?	18.0%
CCC(C)(C)NC(=O)c1ccc2c(c1)S(=O)(=O)c1ccccc1C2=O	-3.4%	-49.7%	3.55µM*	?	25.1µM*	10.4%
CCOc1ccc(CCNC(=O)C2CCCN(C(=O)N(C)C)C2)cc1OCC (configuration not stated)	-0.5%	0.4%[10 µM]	7.9%	-100.0*	-12.1%	10.4%
COc1cccc(C(=O)Nc2ccc(C(F)(F)F)n(C)c2=O)c1	-4.7%	/	?	24.9	-16.9%	-8.3%
